Screening data as filed in PubChem BioAssay.
The sample as a whole holds a higher share of hits than the screen did.
L3MBTL1 inh: blocks human L3MBTL1. Q9Y468. AlphaScreen L3MBTL1–H3K9me1 peptide binding. Potency, µM (highest dose often 57.1 µM), inactives show top-dose activity, negative = inhibition, most hits filed as inhibitors. actives 0.66% (n = 230,000). AID 485360; also: nearly all actives have a fitted effect of over 60% in size
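AlphaScreen proximity signal between nickel-chelate acceptor and streptavidin donor beads (final 10 ug/mL) reports binding of 50 nM L3MBTL1 to 75 nM biotin-H3 K9me1 peptide; complex incubated with compounds 30 min at room temperature; cefsulodin titration as control.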
APEX1 inh: APE1 (human) endonuclease inhibition | AID 2517 | recombinant APE1, TAMRA/BHQ-2 abasic DNA cleavage fluorescence | Potency, µM (doses to about 65.8 µM), for inactives: top-dose activity change, negative = inhibition, actives largely listed as inhibitors | actives 0.35% (n = 350,000);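 also: plate controls were vehicle for no effect and reference inhibitor for full effect; nearly all actives have a fitted effect of over 55% in size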
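Kinetic fluorescence read (525 ex/598 em nm, three reads 60 s apart) of AP-site incision; signal = third minus first read. Enzyme 0.75 nM, dual-labelled THF duplex 50 nM, compound preincubation 15 min RT.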
TDP1 inh: blocks human tyrosyl-DNA phosphodiesterase 1; Q9NUW8; recombinant TDP1, AlphaScreen DNA substrate cleavage; Potency, µM (doses to about 130 µM), without a hit: at the highest dose activity change, negative = inhibition, actives largely listed as inhibitors; actives 0.28% (n = 350,000); also: nearly all actives have a fitted effect of over 40% in size
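Compounds were preincubated with Tdp1 (1 nM final) for 15 min at room temperature before substrate (15 nM final) started a 5 min reaction; beads (10 ug/ml final) were then added for 10 min before AlphaScreen detection.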
RECQ1 inh: inhibitors of human RECQ1 DNA helicase; P46063; RECQ1 DNA unwinding, red fluorescence kinetic read; Potency, µM (titrated, usually from 57.3 µM), for inactives: top-dose activity, negative = inhibition, most hits filed as inhibitors; actives 0.54% (n = 240,000);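 also: plate controls were vehicle for no effect and no enzyme for full effect; nearly all actives have a fitted effect of over 30% in size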
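RECQ1T1 50 nM; forked duplex (20 bp + 30-nt ss tails) 200 nM, ATP 2 mM final; pH 8.0, 2 mM MgCl2, 2.5 ug/ml poly(dI-dC); 15 min compound preincubation; discontinuous kinetic read over 2 h at RT.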
KDM4E inh: inhibitors of human JMJD2E histone demethylase; Potency, µM (top dose mostly 57.1 µM), for the others: at the highest dose activity change, negative = inhibition, usual class: inhibitors; AID 2147; JMJD2E catalytic domain, FDH-coupled NADH fluorescence (FDH is formaldehyde dehydrogenase); actives 1.6% (n = 230,000); active = well fitted inhibition curve with a large enough effect, not every such curve was filed as active; inconclusive = small, poorly fitted or top-dose-only effect, or another doubt; inactive = no such curve, though single readings can be large or run the other way;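 also: 0% = wells with enzyme and -100% = buffer wells without enzyme; nearly all actives have a fitted effect of over 50% in size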
BLM inh: inhibitors of human Bloom syndrome helicase BLM. recombinant BLM DNA unwinding, fluorescence dequenching. Potency, µM (highest dose often 56.1 µM), inactives show at the top dose activity change, negative = inhibition, actives largely listed as inhibitors. actives 0.2% (n = 350,000);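 also: plate controls were vehicle for no effect and no enzyme for full effect; nearly all actives have a fitted effect of over 35% in size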
Target sequence (P54132 whole entry, looked up): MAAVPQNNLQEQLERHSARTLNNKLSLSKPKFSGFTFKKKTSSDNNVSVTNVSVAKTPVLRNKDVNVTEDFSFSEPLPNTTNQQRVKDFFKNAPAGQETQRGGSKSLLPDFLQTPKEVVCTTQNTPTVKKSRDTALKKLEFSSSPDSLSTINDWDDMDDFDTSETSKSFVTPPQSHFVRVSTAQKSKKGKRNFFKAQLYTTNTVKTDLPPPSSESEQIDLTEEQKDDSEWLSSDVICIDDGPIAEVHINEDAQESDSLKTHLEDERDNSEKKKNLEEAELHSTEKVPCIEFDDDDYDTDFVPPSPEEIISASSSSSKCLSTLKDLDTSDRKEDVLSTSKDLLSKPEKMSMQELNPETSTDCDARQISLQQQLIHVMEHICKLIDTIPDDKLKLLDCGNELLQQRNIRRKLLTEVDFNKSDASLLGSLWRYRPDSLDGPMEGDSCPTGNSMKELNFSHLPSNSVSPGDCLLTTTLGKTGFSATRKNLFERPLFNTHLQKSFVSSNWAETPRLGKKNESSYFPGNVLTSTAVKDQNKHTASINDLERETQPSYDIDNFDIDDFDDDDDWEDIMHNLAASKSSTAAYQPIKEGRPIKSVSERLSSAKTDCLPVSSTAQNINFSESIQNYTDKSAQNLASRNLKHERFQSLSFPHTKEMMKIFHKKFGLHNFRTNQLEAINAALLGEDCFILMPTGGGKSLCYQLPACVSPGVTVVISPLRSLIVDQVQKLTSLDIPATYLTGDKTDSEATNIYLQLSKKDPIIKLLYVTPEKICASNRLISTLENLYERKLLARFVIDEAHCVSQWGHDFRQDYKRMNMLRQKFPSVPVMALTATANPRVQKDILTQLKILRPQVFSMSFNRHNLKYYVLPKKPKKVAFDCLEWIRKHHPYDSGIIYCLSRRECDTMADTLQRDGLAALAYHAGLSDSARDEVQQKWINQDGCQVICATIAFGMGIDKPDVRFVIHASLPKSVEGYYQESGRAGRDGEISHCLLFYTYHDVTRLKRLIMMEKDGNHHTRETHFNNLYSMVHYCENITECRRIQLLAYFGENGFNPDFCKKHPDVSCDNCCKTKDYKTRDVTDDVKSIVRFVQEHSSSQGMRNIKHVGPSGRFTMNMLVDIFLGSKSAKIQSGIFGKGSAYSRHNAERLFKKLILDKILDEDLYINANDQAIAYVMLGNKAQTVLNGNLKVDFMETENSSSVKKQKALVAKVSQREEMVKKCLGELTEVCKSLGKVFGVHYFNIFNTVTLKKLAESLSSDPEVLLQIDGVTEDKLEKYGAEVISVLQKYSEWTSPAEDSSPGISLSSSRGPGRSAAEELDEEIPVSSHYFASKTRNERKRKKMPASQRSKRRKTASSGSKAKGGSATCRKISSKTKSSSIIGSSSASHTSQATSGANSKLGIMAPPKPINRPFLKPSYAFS
Numbers without * were called inactive; i = inactive; ? = inconclusive; . = no result given; ! = repeats disagree; [ ] = another dose, or the depositor's remark. Unless noted, calls follow the shape of the dose curve; as a rule, active = well fitted curve in the direction sought with a large enough effect; inconclusive = small, poorly fitted or top-dose-only effect, or another doubt; inactive = no such curve, though single readings can be large; an effect the other way counts as inactive or inconclusive. Unless noted, % is scaled to controls: 0 for no effect and ±100 for the full control effect; potency is read from the fitted curve at half-maximal effect.

SMILES | L3MBTL1 inh | APEX1 inh | TDP1 inh | RECQ1 inh | KDM4E inh | BLM inh
CS(=O)c1ccc(-c2nc(-c3ccc(F)cc3)c(-c3ccncc3)[nH]2)cc1 (stereo unspecified) | . | 17% | 13% | 6% | ? | 4%
O=C(O)COc1ccccc1 | 1% | -10% | 1% | 0% | . | 4%
N/C(=N\N=C\c1ccc(O)cc1O)N[N+](=O)[O-] | . | 5% | 4% | i | 25µM* | -9%
O=[N+]([O-])c1cc(S(=O)(=O)c2ccc(O)c([N+](=O)[O-])c2)ccc1O | 10µM* | ? | . | -15% | -1% | 40%
COc1ccc(CN2C(=O)NC(=O)/C(=C/c3ccc([N+](=O)[O-])s3)C2=O)cc1 | 28µM* | ? | 5% | 32µM* | 25µM* | -22%
CCCCC/C=C\C[C@@H](/C=C/C=C\C/C=C\CCCC(=O)O)OO | . | ? | 6% | 12% | 1% | -2%
O=C(N/N=C/c1c(O)n(Cc2ccc(F)cc2)c(=O)[nH]c1=O)c1ccccc1O | 6% | -6% | 11% | -9% | 25µM* | -1%
Cc1ccc(N2C(=O)NC(=O)C3(Cc4ccccc4N4CCCC43)C2=O)cc1 (stereo unspecified) | -3% | 15% | 1%[56.1 µM] | -13% | ? | 2%
O=C1NC(=O)N(Cc2ccc(F)cc2)C(=O)/C1=C\c1ccc([N+](=O)[O-])s1 | . | ? | 4% | 32µM* | 28µM* | -18%
CC(C)c1ccc(N2C(=O)NC(=O)/C(=C\c3cnc(-c4ccccc4)nc3)C2=O)cc1 | -3% | 6% | -8% | i | 20µM* | 1%
CCn1c(C)[n+](CC)c2ccc(S(=O)(=O)NC)cc21 | 0% | -2% | 2% | 13% | 7.9µM* | -2%
O=C1NC(=O)N(Cc2ccc(F)cc2)C(=O)/C1=C\c1ccc(N2CCCC2)cc1 | -25% | -3% | 5% | -28% | -26% | -27%
Clc1ccc(C(c2ccccc2Cl)C(Cl)(Cl)Cl)cc1 (stereo unspecified) | . | 12% | -1% | -17% | . | .
O=C(N/N=C/c1c(O)n(CCc2ccccc2)c(=O)[nH]c1=O)c1ccccc1O | . | -1% | 10% | -5% | 28µM* | -6%
O=C(O)c1cc(O)c(O)c(O)c1 | . | ? | ? | -2% | 0.35µM* | -7%
O=C1OC2(c3cc(Br)c(O)cc3Oc3c2cc(Br)c(O)[c]3[Hg])c2ccccc21 (stereo unspecified) | . | 13µM* | . | . | . | .
CCN1C(=O)C(=C2C=C(C)N(Cc3ccco3)C(C)=C2)C(=O)N(CC)C1=S | 38% | -3% | -1% | -3% | -17% | -5%
NC1C=CC=C(C(=O)O)C1 (stereo unspecified) | . | 13µM*! | 4µM*! | -13% | -7% | .
Cc1cc(C)cc(-n2c(C)cc(/C=C3\C(=O)NC(=O)N(C)C3=O)c2C)c1 | -6% | 4% | 0% | -8% | 1% | -10%
Cc1ccc(-n2c(O)c(/C=N/NC(=O)c3ccncc3)c(=O)[nH]c2=O)cc1C | -5% | 3% | 3% | -1% | 22µM* | 0%
CN(C)c1ccc(/C=C2/C(=O)NC(=O)N(Cc3ccco3)C2=O)cc1 | ? | 28µM* | 28µM* | ? | -30% | -6%
COC(=O)C1=Nc2ccccc2/C1=C\c1c(O)n(-c2ccc(Br)cc2)c(=O)[nH]c1=O | -14% | 34% | -2% | 5% | 4% | -5%
CN(C)[C@@H]1C(=O)C(C(N)=O)=C(O)[C@@]2(O)C(=O)C3=C(O)c4c(O)ccc(Cl)c4[C@@](C)(O)[C@H]3C[C@@H]12 | . | 45% | . | . | . | -6%
C=CCn1c(O)c(/C=C2/C=CC=N2)c(=O)[nH]c1=O | 3% | -3% | -4% | 11µM* | -1% | 0%
COc1ccc(-c2nc3ccccc3c(=O)o2)cc1 | 3% | 12% | 2% | -7% | 25µM* | -6%
SMILES | L3MBTL1 inh | APEX1 inh | TDP1 inh | RECQ1 inh | KDM4E inh | BLM inh
COc1ccccc1-n1c(O)c(C=NCc2ccc3c(c2)OCO3)c(=O)[nH]c1=O | -1% | 1% | 4% | -15% | -21% | -1%
O=C1c2ccccc2C(=O)c2ccccc21 | . | -4% | 2% | -9% | 3% | 2%
CC(=O)[O][Hg][c]1ccccc1 | . | 26% | 32µM* | 9% | 2.2µM* | 5%
Cc1ccc(/C=C2\C(=O)NC(=S)N(c3ccc(F)cc3)C2=O)o1 | 16µM* | 45% | . | . | . | -4%
Cc1cccc(N2C(=O)NC(=O)/C(=C\c3cnc(-c4ccccc4)nc3)C2=O)c1 | 23% | 6% | 2% | 1% | -6% | -3%
NC(=O)[C@H](Cc1ccccc1)NC(=O)[C@H](Cc1c[nH]c2ccccc12)NC(=O)[C@@H]1CCCN1C(=O)[C@@H](N)Cc1ccc(O)cc1 | . | . | 1% | . | . | .
O=Cc1ccc(Cl)cc1Cl | . | -2% | 16% | -11% | . | .
O=C1NC(=O)N(c2ccccc2)C(=O)/C1=C/c1ccoc1 | ? | ? | -10% | -22% | -6% | -8%
OC[P+](CO)(CO)CO | . | 4% | -4% | -2% | . | .
Oc1cc2c(cc1O)[C@H]1c3ccccc3CN[C@H]1CC2 | . | 2% | 7% | -1% | 25µM* | -2%
COC(=O)C1=Nc2ccccc2/C1=C\c1c(O)n(-c2ccc(OC)cc2)c(=O)[nH]c1=O | -4% | -4% | -9% | -19% | 18µM* | -2%
Cc1ccc(N2C(=O)NC(=O)/C(=C/c3cnc(-c4ccccc4)nc3)C2=O)cc1C | -1% | -5% | 0% | -9% | 13µM* | 1%
O=C1NC(=O)C(=Cc2ccc(N3CCN(C(=O)c4ccccc4)CC3)c([N+](=O)[O-])c2)C(=O)N1 | . | 8% | -3% | 0% | 22µM* | 4%
CCOC(=O)c1ccc(N2C(=O)CC(N3CC=C(c4ccc(F)cc4)CC3)C2=O)cc1 (stereo unspecified) | ? | -12% | 11% | -11% | 14µM* | -4%
O=C(O)c1ccccc1O | 15% | -6% | 5% | -3% | ? | -3%
